Reference: the supplement of paper PMC3334620
Over roughly 33,000 sequences, “E-score (-0.5 to 0.5)” has its median near -8e-05; the highest 2% begin near 0.23. This excerpt belongs to a sample that is enriched for the highest values.

Target: T1, Nrg2 (UniProt P38082)
T1 sequence: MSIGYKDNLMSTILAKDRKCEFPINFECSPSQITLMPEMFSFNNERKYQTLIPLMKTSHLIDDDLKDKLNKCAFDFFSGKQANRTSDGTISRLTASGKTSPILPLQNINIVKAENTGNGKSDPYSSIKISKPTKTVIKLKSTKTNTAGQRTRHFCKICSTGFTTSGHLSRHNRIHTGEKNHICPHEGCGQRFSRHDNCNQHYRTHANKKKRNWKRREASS
Test: PBM E-score (8-mer binding enrichment) (E-score (-0.5 to 0.5)); higher = stronger / more preferred TF binding
Conditions: protein concentration: 100 nM; construct: GST-full length
Experimental: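 Universal 'all 10-mer' protein binding microarrays (Agilent AMADID 015681) probed with GST-tagged S. cerevisiae TFs (full-length or DBD) made by in vitro transcription/translation (PURExpress), about 100-200 nM. Bound TF was detected with fluorescent anti-GST. Each ungapped 8-mer (which stands for itself and its reverse complement) is scored by the PBM enrichment score (E-score), a modified Wilcoxon-Mann-Whitney statistic from -0.5 to +0.5, computed with the Universal PBM Analysis Suite. Scale: above 0.35 generally sequence-specific binding.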

Sequence | PBM E-score
ATTATTCC | 0.0891
ACTACTAT | 0.27
TAGTATCA | 0.283
CATTGGCC | -0.0708
CAGGGAAC | 0.0728
ACTTGTAA | -0.0121
CAACCGCC | 0.0219
AATTTATA | 0.201
ATATGGAT | 0.247
CCGCAGAC | -0.105
AATAAATA | 0.246
GTCGTTTA | -0.00227
AACATAAG | 0.246
AACCTCCT | -0.264
GCTGATAC | -0.0795
ATACAGGG | 0.274
AAAAGGCC | -0.197
CAGACCTG | -0.119
CCCCTGTC | -0.151
ATAGTCGA | 0.264
CCCACCCG | 0.231
CCCGACAG | -0.165
ACCCTAAC | 0.116
TAATATAA | 0.302
GATAAATA | 0.262

Sequence | PBM E-score
ATACAAAA | 0.218
CATACTGA | 0.135
GACAGTGA | 0.0197
ATTTCGCG | 0.275
TCCTAGGA | -0.0933
CCCACAAA | 0.247
ACGGAAAT | 0.244
CGAACAAG | 0.165
ATATTAAG | 0.0738
AGATTTGG | -0.144
AGCAGACT | -0.138
CTATACTA | 0.111
ACCCGCGG | 0.275
CTCCTGTA | -0.111
AGTAATAT | 0.137
GAGACGGC | -0.0458
AAAAGTAG | 0.0358
AGTATGAA | 0.254
GTGATGAA | 0.0611
CTCACAAC | 0.206
TGCCCGCA | 0.148
ACCCCTCA | 0.0629
CCCACCCA | 0.0597
ACGAACAA | 0.124
AGCGCGGC | 0.0579

Sequence | PBM E-score
ATCATAGA | 0.238
GACAAGGA | 0.0442
GTTTGTGA | -0.00935
GGAGACCC | 0.076
ACAATACT | 0.241
ACAAGGAT | -0.0601
CAATACAC | 0.0544
ATATTATC | 0.0409
AGCGTCGA | 0.244
TAATCAGA | 0.133
GCTGCACC | -0.0621
ATATGGCC | -0.0218
ACCTGGAA | 0.203
ACGACCAT | -0.0998
CTGAACGA | -0.166
CCTACGCA | -0.133
CGTTTGAA | 0.00719
CAGCTCAC | -0.161
GAGGCAAC | -0.192
ACAAGAAT | 0.0779
CTCTAGCC | -0.283
CGGCGAAC | -0.0868
GCTTCGTA | -0.102
CCTTGGAC | -0.165
CATACTAA | 0.114

Sequence | PBM E-score
AAAGGGTG | 0.00635
AGCTAGCA | -0.191
AGTAGGAA | -0.0957
TGACATCA | 0.232
GCCCCTTA | 0.114
GGCGCCAA | 0.133
ATTTCGTA | 0.0258
AGATTACG | 0.121
AGGTCCAC | -0.199
CAGGGCCC | 0.42
ATTTACTC | 0.271
GGTGGGGA | 0.265
CACGCCTA | -0.227
CTGACTGA | -0.0542
AGGGCTGA | -0.201
ACTACAGA | 0.131
AGTATTAA | 0.219
AGCGAAAC | 0.102
AGCAAGGC | -0.0107
ACAAGATA | 0.103
AAGAAGGC | -0.197
GAATATAA | 0.12
GACTGTTA | -0.0515
GCCGTCTA | -0.0529
CAAGTGTA | -0.0141

Sequence | PBM E-score
CGGTCCAC | -0.222
ACTTTAAG | 0.243
ACAGTGGT | 0.0526
ACTTCGAC | -0.0444
ACTTAGGG | 0.0512
AGGGACCT | 0.382
CATACTAC | 0.151
ATCGAGGG | 0.12
ACAGGGAT | 0.295
GCTGAGCA | 0.0693
ATGGCCCA | -0.0568
GTCCCCAC | -0.178
AGGGCCCC | 0.0359
CCCCGCGG | 0.0578
CGCTACTA | 0.234
GAGACCAA | 0.241
AGAAACTG | 0.0813
CCAGGGAG | -0.107
AACCTTAG | -0.109
AAGAATCC | 0.0617
AGAATCAG | 0.272
ACTCAGGA | -0.067
GTGTAGCA | -0.149
ACTCATAT | -0.028
AGGGTCAG | -0.102

Sequence | PBM E-score
CGCCCCAG | 0.0362
CGGACCTA | 0.0604
GCGAGTAA | 0.198
AGTGAAAG | -0.0491
CGTCACAC | -0.0186
GGCCCCAA | -0.0979
CGCTACAG | -0.103
CGCGCACC | 0.14
AATGGAAC | 0.108
TATCCCAA | -0.005
ACGTCATC | -0.0886
GGTGAGAA | -0.0568
CATCAATC | -0.0356
TAAATAGA | -0.125
ATAACTAA | 0.0389
GAATTATA | 0.0673
ATTGTGCG | -0.0707
CGACAATC | 0.009
AACGAGGC | -0.139
CACGGATG | -0.149
ATAGGGGG | -0.364
AATAAAGG | -0.0433
CATATTAG | 0.124
CAGTGAAG | -0.0253
AAATTATG | 0.106

Sequence | PBM E-score
AATAATTA | 0.286
AATGCGCG | 0.177
GGACCCCA | 0.236
GTCTTTTA | -0.195
CACAAGAA | 0.245
CGAAATCA | 0.244
ACCCTTAA | 0.152
GATCTCGC | 0.144
ACGAACCA | 0.235
ACCTGCAG | -0.0488
CCGACGAC | 0.00776
GATGCAAA | 0.0177
GCTGCCAC | -0.138
CAAATGAC | 0.0271
CATCTTAC | -0.00815
ATTGCAAG | 0.137
CGTCAGGA | -0.112
ACCCCTAT | 0.256
CGAATACA | 0.0068
GGATTCGA | -0.0125
AAACTATT | -0.0651
AACAAGTT | -0.0278
CCAGATAC | -0.0175
